# TRHR agonist: qHTS for Small Molecule Agonists and Allosteric Enhancers of Human TRH Receptor: Primary Screen for Agonists; TRHR cells, calcium flux fluo-8, FDSS agonist mode; activation, % at 2 µM; 360,000 compounds, 0.18% hits; AID 493084, 2011; further: 0% is about no effect
# Target sequence (P34981 whole entry, looked up): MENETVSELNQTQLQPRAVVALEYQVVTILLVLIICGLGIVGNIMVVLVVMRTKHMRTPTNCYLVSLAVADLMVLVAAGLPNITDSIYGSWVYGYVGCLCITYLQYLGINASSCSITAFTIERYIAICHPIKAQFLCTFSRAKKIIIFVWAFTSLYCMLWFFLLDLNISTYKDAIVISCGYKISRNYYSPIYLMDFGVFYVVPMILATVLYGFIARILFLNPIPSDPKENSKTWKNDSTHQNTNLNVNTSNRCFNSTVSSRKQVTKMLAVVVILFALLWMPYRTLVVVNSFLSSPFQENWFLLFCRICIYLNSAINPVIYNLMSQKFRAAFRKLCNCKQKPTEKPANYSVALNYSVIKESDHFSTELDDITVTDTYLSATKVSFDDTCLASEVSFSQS
#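 TRHR-expressing cells, plated overnight in medium with 10% serum, were loaded with fluo-8 calcium dye at room temperature. After a 10 s baseline, library compound was pin-added and calcium release was recorded kinetically (ex 480/em 530) as agonist response.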
# D1 antagonist: Antagonist of Human D 1 Dopamine Receptor: qHTS; D(1A) dopamine receptor (Homo sapiens), P21728; HEK293 TREx D1 cells, calcium flux, dopamine EC80; hits give low values; activity change, negative = inhibition, % at 10 µM; 360,000 compounds, 3.2% hits; AID 504652, 2011; in the data active means activity change below about -30%; further: on the % scale 0 is the no-effect control and ±100 the full control effect
#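 Antagonism measured as reduced calcium response to an EC80 dopamine addition following 180 s compound pre-read; cells were inducible HEK293 Trex D1 plated overnight at 30 C, read kinetically at 1 cycle/sec.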
# D1 agonist: Allosteric Agonists of the Human D1 Dopamine Receptor: qHTS; HEK293 T-REx D1 cells, calcium flux, agonist mode; activation, % at 2 µM; 360,000 compounds, 1% hits; further: 0% is about no effect
#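 Agonism was scored from calcium flux recorded over 180 s (1 read/s) after pintool compound addition, following a 10-cycle baseline. Cells were inducible force-coupled HEK293 TREx D1, plated overnight at 30 C and loaded with no-wash calcium dye.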
# TRHR enhancer: qHTS for Small Molecule Agonists and Allosteric Enhancers of Human TRH Receptor: Primary Screen for Enhancers; enhancement, % at 2 µM; TRHR cells, fluo-8 calcium fluorescence, EC20 TRH enhancement; Thyrotropin-releasing hormone receptor (Homo sapiens), P34981; AID 493056, 2011; 360,000 compounds, 0.66% hits; in the data active means enhancement above about 30%; further: 0% is about no effect
#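 TRHR-expressing cells loaded with fluo-8 calcium dye were read kinetically (ex 480/em 530) during compound addition, then stimulated with an EC20 of TRH (10 nM final). Enhancement of the Gq-mediated intracellular calcium response was scored.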
# D1 PAM: Potentiators of Human D1 Dopamine Receptor: qHTS; HEK293 TREx D1 cells, calcium flux, dopamine EC20 potentiation; AID 504651, 2011; potentiation, % at 10 µM; 360,000 compounds, 0.036% hits; D(1A) dopamine receptor (Homo sapiens), P21728; in the data active means potentiation above about 30%; further: 0% is about no effect
# * hit, by the source's call; nt = no result shown; ! = not active in a repeat. A selection: hits, their analogues and other compounds. The true share with any hit is near 4.7%. Unless noted, no stated cut-off is given here; in the data, active means activation above about 30%; inactive means the rest.
SMILES,TRHR agonist,D1 antagonist,D1 agonist,TRHR enhancer,D1 PAM
Cc1ccc(NC(=O)Nc2cccc([N+](=O)[O-])c2)cc1F,2,-57*,32*,-1,-6
Cc1oc2ncn(CC(C)C)c(=O)c2c1C(=O)NC(C)c1ccccc1 (configuration not stated),-1,-2,0,-6,1
COc1ccc(N2C(=O)CC(Nc3ccc(C(=O)O)cc3)C2=O)cc1OC (configuration not stated),1,12,2,-2,2
CNC(=O)CSc1nnc(NC(=O)Nc2ccccc2)s1,0,nt,3,3,3
O=C(OCCN1C(=O)c2cccc3c(N4CCOCC4)ccc(c23)C1=O)c1ccc(Cl)cc1,29,-2,93*,-2,0
Cc1ccc(C)c(Nc2c([N+](=O)[O-])ccc3nonc23)c1,-1,66,108*,14,5
CN(C)CCNc1ccc(Cl)cc1[N+](=O)[O-],0,-15,6,0,2
Cc1ccccc1NC(=O)c1sc2nc(-c3ccncc3)ccc2c1N,10,-17,48*,-3,-4
COc1cc(NC(=O)c2cc3ccccc3cc2O)c(OC)cc1Cl,5,-58*,17,-15,-10
CN(C(=O)CSc1nc2ccccc2n1CC(=O)N(C)C1CCCCC1)c1ccc(F)cc1,-1,15,1,-4,2
CN(C)n1cccc1/C=C(\C#N)S(=O)(=O)c1cccc(Cl)c1,0,-35*,6,-10,-8
COCCCNC(=O)c1ccc(-n2nc(C(F)(F)F)cc2-c2cccs2)cc1,-1,-2,11,0,-7
O=C(Nc1nc(-c2ccc(F)cc2)cs1)C1CCN(C(=O)c2ccc(F)cc2)CC1,0,-40*,10,-5,-5
Cn1nc(-c2ccc(C(=O)Nc3cccc(Cl)c3)cc2)c2ccccc2c1=O,0,-37*,0,-4,-6
COc1ccc(C)cc1NC(=O)NC(C)c1c(-n2cccc2)sc(C)c1C (configuration not stated),0,10,0,10,-4
Cc1ccc(/C=C2/NC(=O)N(Cc3ccccc3F)C2=O)s1,14,9,43*,-1,-4
COc1ccc(NC(=O)C2CCN(C3=NS(=O)(=O)C(c4ccc(C)c(C)c4)=C3C)CC2)cc1OC,0,4,2,3,-7
Cc1nc(N2CCCC2)c2c(C(=O)N3CCN(c4cc(Cl)ccc4C)CC3)c(C)oc2n1,0,3,-1,-12,3
CC1=C(C(=O)Nc2cccc(C(F)(F)F)c2)C(c2ccccc2)n2ncnc2N1 (configuration not stated),0,0,-2,-2,-1
COc1cc(C)c(S(=O)(=O)n2ccc(C)n2)cc1C,-1,-32*,0,-14,-2
COc1ccc(C(CNC(=O)c2cccc(S(=O)(=O)Nc3ccc(F)cc3)c2)N(C)C)cc1 (configuration not stated),0,-23,44*,33*,-6
CCOC(=O)C1=C(O)/C(=C/c2ccc(OCC(=O)O)c(OCC)c2)SC1=Nc1ccccc1,1,2,3,-4,-1
COc1ccc(-c2c(C)nn(Cc3ccccc3)c2N)cc1,0,-9,1,30*,1
O=C(COc1coc(CN2CCCc3ccccc32)cc1=O)Nc1ccccc1,0,15,9,8,-6
Cc1ccc(S(=O)(=O)NCCC(=O)N2CCN(c3cccc(Cl)c3)CC2)cc1C,0,-30*,6,1,3
SMILES,TRHR agonist,D1 antagonist,D1 agonist,TRHR enhancer,D1 PAM
Cc1nn(C)c2c1c(C(F)(F)F)cc(=O)n2C(C)C(=O)Nc1ccccc1F (configuration not stated),0,-7,0,5,-6
CCOc1ccc(Cn2c(CNS(=O)(=O)c3cccc(Cl)c3)nc3cccnc32)cc1,0,-80*,1,3,-5
Cc1ccc(-n2ncc(C(=O)Nc3ccc4c(c3)OCCO4)c2C2CCN(C(=O)OC(C)(C)C)CC2)cc1,2,-12,1,31*,-5
CN(C)c1ccc(C(=O)NN2C(=O)c3ccccc3C2=O)cc1,0,-32*,0,0,-4
CN(CC(=O)Nc1ccc(Cl)cc1)C(=O)c1ccc(S(=O)(=O)Nc2ccccc2)cc1,1,-16,6,9,-3
CCCC(=O)Nc1cccc(-c2cn3c(C)csc3n2)c1,2,4,0,0,-2
CCCN1C(=O)/C(=C/c2c(NCCCOC(C)C)nc3c(C)cccn3c2=O)SC1=S,15,-21,44*,4,1
O=C(Oc1ccc(Cl)cc1)N1CCOCC1,0,14,-3,-4,0
COC(=O)c1ccc(OC(=O)CS(=O)c2ccccc2[N+](=O)[O-])cc1 (configuration not stated),0,-1,1,4,0
CCN(CC)C(=O)C(C(=O)c1cccc([N+](=O)[O-])c1)n1cc(Cl)ccc1=O (configuration not stated),0,-37*,1,-5,-2
CCOC(=O)Cc1ccc(NC(=O)NC(C)c2c(-n3cccc3)sc(C)c2C)cc1 (configuration not stated),0,-24,3,1,-7
Cc1ccc(S(=O)(=O)N(C)Cc2ccc(C(=O)N/N=C3\CC(=O)CC(C)(C)C3)cc2)cc1,0,-42*,-1,-1,-4
CSc1nn(Cc2ccc(F)cc2)c(N)c1S(=O)(=O)c1ccc(Cl)cc1,1,-14,6,-5,-4
COc1cccc(CNC(=O)c2cc3c(s2)-c2ccccc2OC3)c1,0,-11,2,1,-6
COCCCNCCOc1ccc(C(C)(C)c2ccccc2)cc1,1,8,29,-8,-2
Cc1ccc(-n2c(=O)c3sccc3n(CC(=O)NC3CCCC3)c2=O)cc1,-1,12,3,-1,nt
O=C(CN1CCCCCC1)N1c2ccccc2Sc2ccccc21,2,15,5,1,-5

# Screening data deposited in PubChem BioAssay by National Center for Advancing Translational Sciences (NCATS).
